Screen size: about 340,000 compounds; about 1,000 (0.29%) were called active. No stated cut-off is given here; in the data, inconclusive means inhibition above about 29% without an active follow-up result; inactive means below that. These entries were drawn from the full list. Results with a measured potency or affinity are listed apart.
Target: Genome polyprotein (Dengue virus type 2 (strain 16681-PDK53)) (UniProt P29991)
Assay: flavivirus cap methylation enzyme inhibition – biochemical, confirmation dose response, primary screen (AID 588689)
Conditions: Dengue-2 NS5 methyltransferase capping enzyme assay, at 25 µM, stronger effect = higher value
[1] = measured here: pilot screen replicate inhibition

SMILES | inhibition | inhibition [1]
COc1ccc(S(=O)(=O)NC2CCCC2)cc1C(N)=O | -1.94% (inactive) | –
[O-][n+]1c2ccccc2[n+]([O-])c2cc(O)ccc21 | 37.8% (inactive) | –
O=c1cc(O)c2ccc(O)cc2o1 | 0% (inactive) | –
COc1ccc(C(=O)OCCNC(=O)c2ccncc2)cc1OC | -5.77% (inactive) | –
CCOC(=O)c1ccccc1NC(=O)c1n[nH]c(=O)c2ccccc12 | 0% (inactive) | –
COc1cccc(N2CCN(C(=O)c3c(C)nn(-c4ccccc4)c3C)CC2)c1 | -1.48% (inactive) | –
COc1ccc(C(=O)NC2CCCc3c2cnn3-c2ccc(C)c(C)c2)c(OC)c1OC (stereo not given) | -2.67% (inactive) | –
O=C1CC(Sc2ncccc2C(=O)O)C(=O)N1 (stereo not given) | 6.1% (inactive) | –
CC1=NN(c2ccccc2)C(=O)C1C(=S)SC1CC(=O)NC1=O (stereo not given) | 26.3% (inactive) | –
O=C(COC(=O)c1ccc(Br)o1)NC1CCCc2ccccc21 (stereo not given) | -3.71% (inactive) | –
CC(C)NS(=O)(=O)c1ccc(OCC(=O)NCc2ccco2)cc1 | -2.21% (inactive) | –
O=c1c2c([N+](=O)[O-])cc([N+](=O)[O-])cc2nc2ccccn12 | 0% (inactive) | –
Cc1ccc2nc(C)c(C(=O)N/N=C/c3ccccc3[N+](=O)[O-])cc2c1 | -1.3% (inactive) | –
Cc1nc2ccc([N+](=O)[O-])cc2nc1C | -4.51% (inactive) | –
O=[N+]([O-])c1cnc2ccccc2c1 | 3.89% (inactive) | –
COc1cc(Cl)cc(NC(=O)CCN2CCN(C)CC2)c1 | -1.61% (inactive) | –
O=C(NCCc1cccnc1)C1CCC(=O)N(CCc2cccc(F)c2)C1 (stereo not given) | -9.31% (inactive) | –
Cc1ccccc1C(=O)Nc1c2c(nn1C(C)(C)C)CS(=O)(=O)C2 | -5.2% (inactive) | –
C=C1C(=O)O[C@H]2C[C@H]1[C@@H](OC(C)=O)C/C(C)=C/CC/C(C)=C\CC[C@]2(C)O | -22.5% (inactive) | -2.46%
CC(=O)C12CCCCC1CC1C3CC(C)C4(O)CC(=O)CCC4(C)C3CCC12C (stereo not given) | -1.3% (inactive) | –
O=C(c1ccccc1NS(=O)(=O)c1ccccc1[N+](=O)[O-])N1CCCC1 | 5.25% (inactive) | –
O=C(c1ccccc1NS(=O)(=O)c1ccccc1[N+](=O)[O-])N1CCOCC1 | -3.61% (inactive) | –
O=C1NN(c2ccccc2)C(=O)/C1=C/c1ccc(Sc2cccc3ccccc23)o1 | -6.2% (inactive) | –

SMILES | inhibition | inhibition [1]
O=C1NN(c2ccccc2)C(=O)/C1=C\c1ccc(-c2cc([N+](=O)[O-])ccc2O)o1 | -10.2% (inactive) | –
O=C1NN(c2ccccc2)C(=O)/C1=C/c1ccc(Sc2ccc(Cl)cc2)o1 | 29.5% (inactive) | –
O=Cc1ccc(-c2cccc(C(=O)O)c2)o1 | 0.72% (inactive) | –
CCc1cc(=O)oc2c3c(cc(OCC(=O)NCCCC(=O)O)c12)OC(C)(C)CC3 | -5.29% (inactive) | –
Cc1cc(C)n2nc(SCC(=O)N3CCCCC3C)nc2n1 (stereo not given) | 3.69% (inactive) | –
CCC1(C2=CCCCC2)C(=O)NC(=O)N=C1N (stereo not given) | 1.17% (inactive) | –
C[C@H](NC(=O)c1nc[nH]c1C(=O)NCCCCCN)C(=O)OCc1ccccc1 | 1.59% (inactive) | –
O=C(COC(=O)c1ccc(-c2cnc3ccccc3n2)cc1)c1ccccc1 | 5.84% (inactive) | –
Nc1cccc2nsnc12 | 12.4% (inactive) | –
COc1ccc(-n2nc3cc(N)c(Br)cc3n2)cc1 | 2.38% (inactive) | –
CCOC(=O)C1C(C(=O)Nc2cccc(C(F)(F)F)c2)C1C(=O)NC(C)C (stereo not given) | -1.46% (inactive) | –
O=C(Nc1c[nH]c(=O)[nH]c1=O)c1cccc([N+](=O)[O-])c1 | -9.65% (inactive) | –
COC(=O)c1sc(-c2ccc(Cl)cc2)cc1NC(=O)/C=C/C(=O)O | 16.1% (inactive) | –
COC(=O)c1sc(-c2ccc(Cl)cc2)cc1NC(=O)c1ccccc1C(=O)O | 15.7% (inactive) | –
COC(=O)c1sc(-c2ccc(C(C)(C)C)cc2)cc1NC(=O)CSCC(=O)O | 3.13% (inactive) | –
COC(=O)c1sc(-c2ccccc2)cc1NC(=O)c1ccccc1 | -1.45% (inactive) | –
OCC(CO)(CO)n1cnnn1 | -8.59% (inactive) | –
Cc1ccnc(N/C=C(/NC(=O)c2ccccc2)C(=O)N/N=C\c2ccc(Cl)cc2)n1 | -3.09% (inactive) | –
O=C(COC(=O)c1ccc2c(c1)S(=O)(=O)N=C1CCCCCN12)NCc1cccs1 | -3.45% (inactive) | –
CCOC(=O)C1CCCN(S(=O)(=O)c2cc(OCC(N)=O)c(C)cc2Cl)C1 (stereo not given) | -5.68% (inactive) | –
CC(C)c1ccc(S(=O)(=O)c2nnn3c2nc(N2CCCCC2)c2ccccc23)cc1 | 1.47% (inactive) | –
CC(C)c1ccc(S(=O)(=O)c2nnn3c2nc(NCC2CCCO2)c2ccccc23)cc1 (stereo not given) | 0% (inactive) | –
O=C(/C=C/c1ccco1)Nc1ccc2c(c1)OCCO2 | -4.48% (inactive) | –

SMILES | inhibition | inhibition [1]
COC(=O)c1c(-c2ccc(C)cc2)csc1NC(=O)C1CC=CCC1C(=O)O (stereo not given) | 0% (inactive) | –
COC(=O)c1c(-c2ccccc2)csc1NC(=O)C1CC=CCC1C(=O)O (stereo not given) | -4.1% (inactive) | –
CCOC(=O)c1c(-c2ccc(F)cc2)csc1NC(=O)C1CC=CCC1C(=O)O (stereo not given) | 9.56% (inactive) | –
CCOC(=O)c1c(-c2ccc(C)cc2)csc1NC(=O)C1CC=CCC1C(=O)O (stereo not given) | 14.8% (inactive) | –
O=C(NC(=S)Nc1ccccc1Br)C1CC1 | 7.22% (inactive) | –
Cc1nc2cc(N3CCCCC3)c(NC(=O)c3cccnc3)cc2c(=O)n1Cc1ccccc1 | -0.81% (inactive) | –
Nn1c(SCC(=O)Nc2ccc(F)c(F)c2)nnc1C1CCCCC1 | -4.85% (inactive) | –
COC(=O)CSc1nnc(-c2ccc(S(=O)(=O)N3CCCC3)cc2)o1 | -3.25% (inactive) | –
Nc1nc2c(nc(SCc3ccccc3Br)n2[C@@H]2O[C@H](CO)[C@@H](O)[C@H]2O)c(=O)[nH]1 | -5.87% (inactive) | –
CCOc1ccc(NC(=S)N(CCc2c(C)[nH]c3ccc(C)cc23)Cc2ccncc2)cc1 | -0.7% (inactive) | –
O=C(CSc1nnc(-c2ccc(Cl)cc2)n1-c1ccccc1)N/N=C/c1ccccc1C(=O)O | -3.12% (inactive) | –
COc1ccc([C@H]2N[C@]3(CCCN(Cc4ccc(Cl)cc4)C3=O)[C@H]3C(=O)N(Cc4ccccc4)C(=O)[C@@H]23)cc1 | -3.98% (inactive) | –
CCOC(=O)c1c(NCc2ccc3c(c2)OCO3)c2ccccc2[nH]c1=O | -4.02% (inactive) | –
O=S(=O)(Nc1nc(-c2ccccc2)cs1)c1cc(Cl)ccc1Cl | 28.3% (inactive) | –
O=S(=O)(Nc1nccs1)c1cc(Cl)ccc1Cl | -13.7% (inactive) | –
S=C(Nc1ccc(Nc2ccccc2)cc1)Nc1ccccn1 | -0.82% (inactive) | –
COc1ccc(-c2cc(=O)c3ccccc3n2C)cc1 | -9.65% (inactive) | –
CCOc1ccc(N2C(=O)C(Cl)=C(Nc3ccccc3O)C2=O)cc1 | 31% (inactive) | –
COc1ccc(N2C(=O)C(Cl)=C(Nc3ccccc3OC)C2=O)cc1 | 1.45% (inactive) | –
Cc1cccc(/C=N/n2c(C)cc(C)c(C#N)c2=O)c1 | -3.26% (inactive) | –
O=C1NC(=S)N/C1=C/c1cccn1-c1ccc([N+](=O)[O-])cc1 | 0% (inactive) | –
O=C1C(=Cc2cccn2-c2ccccc2)C(=O)c2ccccc21 | 5.2% (inactive) | –
O=C(O)c1cccc(-n2cccc2C=C2C(=O)c3ccccc3C2=O)c1 | 12.5% (inactive) | –

SMILES | inhibition | inhibition [1]
O=Cc1cccn1-c1ccc(O)cc1 | -5.89% (inactive) | –
CCC(OC(=O)CNS(=O)(=O)c1ccccc1)C(=O)c1ccccc1 (stereo not given) | 5.35% (inactive) | –
COc1ccc2c(c1OC)C(=O)N1C(C(=O)O)Cc3c([nH]c4ccccc34)C21 (stereo not given) | -3.23% (inactive) | –
CCOc1cc(NC(=S)NCCCN2CCOCC2)c(OCC)cc1NC(=O)c1cccc(C)c1 | 3.64% (inactive) | –
O=S(=O)(CCSc1ccc(C(F)(F)F)cn1)c1ccccc1 | -9.27% (inactive) | –
O=C(NCc1ccco1)c1ccc(CS(=O)Cc2cccc(Cl)c2)o1 (stereo not given) | 2.71% (inactive) | –
NNc1nc(-c2ccccc2)c2cc(Cl)ccc2n1 | 4.62% (inactive) | –
COCCN(CC(=O)Nc1cccc(C)c1C)C(=O)C1(c2ccc(Cl)cc2)CCC1 | -0.37% (inactive) | –
Cc1ccc(C2C3=C(CCCC3=O)Nc3[nH]c(=S)[nH]c(=O)c32)cc1 (stereo not given) | -5.01% (inactive) | -6.68%
O=C1CCCC2=C1C(c1ccc(Br)cc1)c1c([nH]c(=S)[nH]c1=O)N2 (stereo not given) | 15.2% (inactive) | –
O=c1cc(CCc2ccccc2)oc2cccc(O)c12 | -3.62% (inactive) | –
CC(C)(C)C(=O)CN1C(=O)NC2(CCc3ccccc32)C1=O (stereo not given) | -0.65% (inactive) | –
COc1cccc(-c2nc(CS(=O)(=O)CC(=O)N3CCc4ccccc4C3)c(C)o2)c1 | 6.54% (inactive) | –
CNc1ccccc1C(=O)OC | 2.17% (inactive) | –
CC1(C)CC(=O)C(C(C#Cc2ccccc2)C2=C(O)CC(C)(C)CC2=O)=C(O)C1 | -2.82% (inactive) | –
CC1(C)CC(=O)C(C(C2=C(O)CC(C)(C)CC2=O)c2ccco2)C(=O)C1 (stereo not given) | -52.5% (inactive) | –
CC1(C)CC(=O)C(Br)=C(O)C1 | -10.3% (inactive) | –
CC1(C)CC(=O)C(C(c2ccncc2)C2C(=O)CC(C)(C)CC2=O)C(=O)C1 | 5.41% (inactive) | –
CC1(C)CC(=O)C(N=Nc2ccc(OC(F)F)cc2)=C(O)C1 | 10.8% (inactive) | –
CC1(C)CC(=O)C(C(C2=C(O)CC(C)(C)CC2=O)c2cccc(O)c2)C(=O)C1 (stereo not given) | 0.68% (inactive) | -19.3%
CC1(C)CC(=O)C(C(c2ccco2)C2C(=O)CC(C)(C)CC2=O)C(=O)C1 | 37.4% (inactive) | 17.1%
COc1cccc(C(C2=C(O)CC(C)(C)CC2=O)C2C(=O)CC(C)(C)CC2=O)c1 (stereo not given) | -1.95% (inactive) | –
